From the supplement of paper PMC6555819

How the values were obtained:
Experiment in all cases: PBM binding z-score (relative to random genomic background probes); higher = stronger binding; sequences stand for … in GC…GCGATTGACAGCGTAGAATGAAGG
[1] = tested on: FXR:RXRa (NR concentration 270 nM, RXRa partner concentration 90 nM)
How it was run: (§1)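 Binding z-scores take random background probes as their reference. They come from custom Agilent 4×180K protein-binding microarrays incubated 1 h with ligand-free nuclear receptor dimers, with antibodies against each partner (one per run) detecting binding. Scanned fluorescence was regression-normalized.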

[2] = tested on: LXRa:RXRa (NR concentration 270 nM, RXRa partner concentration 90 nM)
How it was run: as §1

[3] = tested on: LXRa homodimer (NR concentration 270 nM)
How it was run: as §1

[4] = tested on: LXRb:RXRa (NR concentration 270 nM, RXRa partner concentration 90 nM)
How it was run: as §1

[5] = tested on: LXRb homodimer (NR concentration 270 nM)
How it was run: as §1

[6] = tested on: PPARa:RXRa (NR concentration 270 nM, RXRa partner concentration 90 nM)
How it was run: as §1

[7] = tested on: PPARg:RXRa (NR concentration 180 nM, RXRa partner concentration 90 nM)
How it was run: as §1

[8] = tested on: PPARg:RXRa 270nM:90nM, anti-RXR (NR concentration 270 nM, RXRa partner concentration 90 nM)
How it was run: as §1

[9] = tested on: PPARg:RXRa 30nM:10nM, anti-RXR (NR concentration 30 nM, RXRa partner concentration 10 nM)
How it was run: as §1

[10] = tested on: PPARg:RXRa 90nM:30nM, anti-RXR (NR concentration 90 nM, RXRa partner concentration 30 nM)
How it was run: as §1

[11] = tested on: PPARg:RXRa DBDmut IVT, anti-RXR (DBD mutation: RXRa K156A/R161A, NR concentration 270 nM, RXRa partner concentration 90 nM)
How it was run: as §1

[12] = tested on: PPARg:RXRa IVT, anti-PPARg (NR concentration 270 nM, RXRa partner concentration 90 nM)
How it was run: as §1

[13] = tested on: PPARg DBDmut:RXRa IVT, anti-PPARg (DBD mutation: PPARg1 K132A/R137A, NR concentration 270 nM, RXRa partner concentration 90 nM)
How it was run: as §1

[14] = tested on: PPARg DBDmut IVT, anti-PPARg (DBD mutation: PPARg1 K132A/R137A, NR concentration 270 nM)
How it was run: as §1

[15] = tested on: PPARg homodimer (NR concentration 180 nM)
How it was run: as §1

[16] = tested on: PXR:RXRa (NR concentration 270 nM, RXRa partner concentration 90 nM)
How it was run: as §1

[17] = tested on: PXR homodimer (NR concentration 270 nM)
How it was run: as §1

[18] = tested on: RARa:RXR (NR concentration 270 nM, RXRa partner concentration 90 nM)
How it was run: as §1

[19] = tested on: RARa homodimer (NR concentration 270 nM)
How it was run: as §1

[20] = tested on: RARb:RXRa (NR concentration 270 nM, RXRa partner concentration 90 nM)
How it was run: as §1

Row | Sequence | PBM binding z-score [1] | PBM binding z-score [2] | PBM binding z-score [3] | PBM binding z-score [4] | PBM binding z-score [5] | PBM binding z-score [6] | PBM binding z-score [7] | PBM binding z-score [8] | PBM binding z-score [9] | PBM binding z-score [10] | PBM binding z-score [11] | PBM binding z-score [12] | PBM binding z-score [13] | PBM binding z-score [14] | PBM binding z-score [15] | PBM binding z-score [16] | PBM binding z-score [17] | PBM binding z-score [18] | PBM binding z-score [19] | PBM binding z-score [20]
1 | TCTGCTAGGTCAGTTGGTCAGCTAGCGAGCTGCC | 0.851 | 0.628 | -0.728 | 0.453 | 0.185 | 1.25 | 0.0409 | 1.64 | 1.21 | 1.31 | 2.78 | 3.15 | -0.34 | -0.0427 | -0.0101 | 0.114 | -0.917 | 0.452 | -1.22 | 3.38
2 | CCAGACAGGTGGGAAGGTAACTCAGCCTCGATTA | -0.208 | -0.246 | 0.289 | 0.0174 | -0.794 | 0.0187 | 0.131 | -0.544 | -0.249 | -0.529 | -0.289 | -0.383 | -0.344 | -0.717 | 0.689 | -0.359 | 0.0826 | -0.164 | 0.496 | -0.0117
3 | TCTGCTAGGTCAACGATGGGCAGCTAATCTGCTA | 3.19 | 2.29 | -0.252 | 1.2 | -0.397 | 2.94 | 2.47 | 3.01 | 1.85 | 2.49 | 4.14 | 4 | 1.49 | -0.401 | 0.59 | 0.836 | -1.21 | 1.73 | -1.18 | 4.19
4 | GCTTACGGGTAAAAGGTTATAGCATGAATAGAAT | 1.77 | 2.73 | 0.384 | 2.57 | 0.0166 | 4.81 | 7.24 | 7.67 | 6.08 | 8.3 | 1.1 | 3.12 | 0.792 | 0.799 | 1.62 | 2.36 | 0.623 | 3.75 | 0.86 | 1.98
5 | TAGCCTAGGTCAGATCGGGCCAGGATACGCTATA | 1.61 | 1.02 | -0.706 | 0.308 | -0.62 | 1.68 | 0.718 | 0.623 | -0.241 | -0.042 | -0.033 | 1.22 | -0.531 | -0.442 | -0.135 | 0.771 | -0.663 | 0.816 | -1.26 | 3
6 | CCTACTGGGCCAAAGGTCGTTGATTCCAATGCTC | 1.29 | 1.46 | -0.124 | 1.91 | -0.505 | 5.3 | 11.1 | 9.69 | 9.46 | 10.5 | 5.47 | 5.6 | 0.111 | -0.79 | 1.18 | 2.45 | 0.0615 | 3.09 | -0.377 | 1.97
7 | CCTTACGGGTCACTCCAGGTTATAGTATCGGAGT | 4.76 | 7.84 | 2.33 | 5.52 | 0.0567 | 4.62 | 3.5 | 3.93 | 1.33 | 2.85 | 2.7 | 3.52 | 0.75 | 0.31 | 1.56 | 4.94 | 0.228 | 3.64 | 0.304 | 3.8
8 | ATCTCTAGGTAAAAGTTCAGAGAATCCCGAGGAT | 1.14 | 1.55 | 1.43 | 1.03 | 0.872 | 4.35 | 8.44 | 7.88 | 7.79 | 9.43 | 2.03 | 3.83 | 1.22 | 1.3 | 1.38 | 1.99 | 1.55 | 1.76 | 1.49 | 2.5
9 | CCTTACGGGTCATGAGGTTATAGCACGACGAGCG | 7.04 | 4.93 | 0.379 | 3.84 | 0.286 | 5.85 | 5.69 | 5.69 | 2.37 | 4.58 | 3.29 | 4.22 | 1.38 | 0.99 | 3.37 | 4.44 | 0.345 | 5.82 | 1.27 | 4.11
10 | TAGCCTAGATCAGATCGGGCCAGTATACGCTATA | -0.847 | -1.11 | -0.829 | -1.18 | -1.2 | -1.18 | 0.218 | -0.582 | -0.499 | -0.448 | -0.0973 | 0.607 | -0.736 | -0.528 | -1.3 | -0.794 | -1.1 | -0.901 | -1.23 | -1.19
11 | CCTGCTAGGTCAATGGTCGGCTAAAGCAGCTCGC | 2.91 | 2.29 | 0.0582 | 1.14 | -0.355 | 2.95 | 3.48 | 4.34 | 1.27 | 3.38 | 4.15 | 4 | -0.289 | -0.553 | 1.3 | 0.918 | -0.868 | 1.47 | 0.0604 | 3.73
12 | CAATCTAGGTCACCGGAAGGTCAAAGTCCGCATG | 6.51 | 6.15 | 6.06 | 5.42 | 1.92 | 6.32 | 10 | 7.96 | 6.12 | 8.12 | 8.34 | 8.62 | 2.22 | 1.39 | 7.89 | 5.96 | 2.44 | 7.4 | 3.19 | 5.41
13 | TCACACAGGTGAAGGTAACTCAGGTACGCAGTCG | 0.851 | 2.02 | -0.228 | 1 | -0.466 | 1.32 | 1.14 | 1.81 | 2.94 | 2.66 | 2.55 | 1.69 | 0.51 | -0.435 | -0.0155 | 0.559 | -0.0288 | 0.898 | 0.414 | 1.15
